Only some compounds are listed: those with a hit (about 2.8% of all), similar ones and a draw of the others.
Pol iota inh = DNA polymerase iota (human) inhibition; Q9UNA4; Pol iota fluorescent replication assay, 10 min; Potency, µM (top dose mostly 115 µM), for the others: top-dose activity, negative = inhibition, most hits filed as inhibitors; 390,000 compounds, 1% hits; also: potency is read from the fitted curve at half-maximal effect
Target sequence (Q9UNA4 whole entry, looked up): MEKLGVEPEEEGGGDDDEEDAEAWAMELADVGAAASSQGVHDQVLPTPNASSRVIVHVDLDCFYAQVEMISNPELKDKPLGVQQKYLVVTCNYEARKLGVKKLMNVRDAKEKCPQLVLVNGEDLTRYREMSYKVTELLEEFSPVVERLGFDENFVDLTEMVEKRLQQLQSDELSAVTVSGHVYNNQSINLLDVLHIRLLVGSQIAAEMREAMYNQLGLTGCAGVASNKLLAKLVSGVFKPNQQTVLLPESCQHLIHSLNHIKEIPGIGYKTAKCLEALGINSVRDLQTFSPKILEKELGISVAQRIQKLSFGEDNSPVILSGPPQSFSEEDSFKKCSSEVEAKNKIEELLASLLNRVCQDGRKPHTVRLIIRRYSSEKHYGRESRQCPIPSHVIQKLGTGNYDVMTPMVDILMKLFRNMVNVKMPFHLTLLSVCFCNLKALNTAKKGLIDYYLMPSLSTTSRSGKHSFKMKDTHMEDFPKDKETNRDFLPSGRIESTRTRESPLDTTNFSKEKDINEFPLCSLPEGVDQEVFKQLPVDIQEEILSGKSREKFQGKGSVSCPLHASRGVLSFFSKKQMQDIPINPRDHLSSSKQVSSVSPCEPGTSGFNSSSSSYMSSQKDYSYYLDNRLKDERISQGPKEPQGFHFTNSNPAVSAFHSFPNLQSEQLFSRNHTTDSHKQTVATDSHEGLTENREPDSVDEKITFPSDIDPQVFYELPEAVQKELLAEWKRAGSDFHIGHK
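Fluorescent replication assay read twice, at 0 min and 10 min after adding 50 nM (final) substrate. Enzyme (10 nM) and compounds were first incubated 15 min at room temperature; enzyme-free buffer wells were negative controls.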
FEN1 inh = inhibitors of human flap endonuclease 1; P39748; Potency, µM (titrated, usually from 114 µM), inactives show top-dose activity change, negative = inhibition, usual class: inhibitors; Recombinant FEN1 flap cleavage, fluorescence, 15 min; AID 588795; 390,000 compounds, 0.35% hits; also: potency is read from the fitted curve at half-maximal effect; % is scaled to controls: 0 for no effect and ±100 for the full control effect; nearly all actives have a fitted effect of over 65% in size
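Reaction started by adding substrate (50 nM final) to 10 nM enzyme after 15 min room-temperature compound preincubation. Reads at 0 and 15 min, with data normalized and fitted to a four-parameter Hill equation.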
POLK inh = blocks human DNA polymerase kappa activity; purified Pol kappa, fluorescent DNA synthesis assay, 10 min; Q9UBT6; 400,000 compounds, 0.53% hits; Potency, µM (titrated, usually from 107 µM), inactives show at the highest dose activity, negative = inhibition, actives largely listed as inhibitors; also: potency is read from the fitted curve at half-maximal effect; % is scaled to controls: 0 for no effect and ±100 for the full control effect
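Pol kappa 10 nM + cpd, 15 min RT; start w/ substrate 50 nM final; fluorescence kinetic read, 0 and 10 min. Neg ctrl: buffer, no enzyme.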
PI5P4K alpha inh = inhibitors of human PI5P4K alpha; 330,000 compounds, 1.2% hits; max response, %; PI5P4Kalpha enzyme, ADP-Glo luminescence, 60 min; active compounds read low; P48426; active = max response of -50% or lower; inconclusive = between -30% and -50%; inactive = -30% or higher; also: value at the top dose of about 77 µM; % is scaled to controls: 0 for no effect and ±100 for the full control effect
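Single end-point luminescence (ADP-Glo) quantified ADP from PI5P4Kalpha turnover; ATP 5 microM final, 1 h at RT, 0.1% CHAPS and 0.28 mM EGTA in HEPES pH 7.4.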
POLB inh = DNA polymerase beta (human) inhibition; AID 485314; 340,000 compounds, 1.3% hits; P06746; Pol beta primer extension/strand displacement, fluorescence kinetic; Potency, µM (doses to about 114 µM), for the others: top-dose activity change, negative = inhibition, usual class: inhibitors; also: potency is read from the fitted curve at half-maximal effect; % is scaled to controls: 0 for no effect and ±100 for the full control effect
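Values derive from four-parameter Hill fits of normalized kinetic data: reads at 0 and 10 min following addition of 50 nM substrate to 10 nM Pol beta preincubated 15 min with compound.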
POLH inh = inhibitors of human DNA polymerase eta; Q9Y253; recombinant Pol eta, fluorescent DNA replication assay; Potency, µM (highest dose often 114 µM), for inactives: at the top dose activity change, negative = inhibition, actives largely listed as inhibitors; 390,000 compounds, 1.2% hits; AID 588591; also: potency is read from the fitted curve at half-maximal effect; % is scaled to controls: 0 for no effect and ±100 for the full control effect
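Pol eta (10 nM) was preincubated with compounds for 15 min at room temperature, after which fluorescent replication substrate (50 nM final) was added to start the reaction. Fluorescence was read kinetically at 0 and 10 min.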
ADP-Glo counter = ADP-Glo luciferase interference, PI5P4K counter-screen | AID 743285 | shares compounds with PI5P4K alpha inh | Potency, µM (titrated, usually from 76.9 µM), for the others: at the highest dose activity change, negative = inhibition, usual class: inhibitors | 1,100 tested, under 10 active | ADP-Glo detection counter-screen, luciferase luminescence, no enzyme
An asterisk follows results filed as active; u = inconclusive; x = not tested or not shown; [ ] = dose if it differs, or a comment. Unless noted, calls follow the shape of the dose curve; as a rule, active = well fitted curve in the direction sought with a large enough effect; inconclusive = small, poorly fitted or top-dose-only effect, or another doubt; inactive = no such curve, though single readings can be large; an effect the other way counts as inactive or inconclusive.

SMILES	Pol iota inh	FEN1 inh	POLK inh	PI5P4K alpha inh	POLB inh	POLH inh	ADP-Glo counter
Cc1cc(C)cc(N2CC(c3nc(-c4ccccc4C)no3)CC2=O)c1 (stereo unspecified)	-11%	-3%	-2%	x	2%	-18%	x
c1ccc(CNc2nc(NCC3CC3)nc3cc(-c4ccccc4)sc23)cc1	x	x	x	x	x	x	-7%
COc1ccccc1OCC(=O)N(Cc1ccco1)Cc1ccccc1F	1%	-7%	0%	x	0%	-11%	x
COc1ccccc1CNC(=O)[C@@H](NC(=O)C1CCN(C(=O)[C@@H]2CCCN2)CC1)C(C)C	8%	-2%	-3%	8	10%	-17%	x
C[C@H](CO)N1C[C@H](C)[C@@H](CN(C)S(=O)(=O)c2ccc3c(c2)OCCCO3)OCc2cnnn2CCCC1=O	x	x	x	-61*	x	-2%	-3%
Cc1cc(NC(=O)CSc2sc3c(O)cc(=O)[nH]c3c2C#N)ccc1Br	56µM*	u	u	-104*	u	28µM*	5%
COC(=O)C1CCN(c2cc(Cl)nc(N)n2)CC1	66%	-3%	-13%	-22	54%	-15%	x
CC(C)c1ccc(CNc2nc(NCC3CC3)nc3ccsc23)cc1	x	x	x	x	x	x	-4%
Cc1ccc(S(=O)c2ccc(NC(=O)C3CC3)cc2C#N)cc1 (stereo unspecified)	-2%	-5%	-2%	-63*	24%	-5%	-6%
CC(=O)Nc1cccc(NC(=S)Nc2cccc(Cl)c2C)c1	u	12%	-14%	6	-2%	-3%	x
COc1ccc(S(=O)(=O)N(C(=O)c2ccco2)c2cc3sc(=O)oc3c3ccccc23)cc1	u	-35%	-14%	-61*	-8%	-12%	-8%
Fc1ccc(CNc2ncnc3nc[nH]c23)cc1	u	5%	3%	x	x	x	x
Oc1ccc(CNc2ccccc2F)c2cccnc12	4%	6%	3%	u	5%	-15%	-9%
Cc1cccc(NC(=O)CNC(=O)c2sc3ccccc3c2Cl)n1	24%	2%	-20%	-51*	x	1%	-8%
O=C(CCN1CCc2ccccc2C(c2ccccc2)C1)c1ccc2c(c1)OCCO2 (stereo unspecified)	u	17%	-8%	-54*	1%	-17%	-11%
O=c1cnc2cnc(Nc3ccccc3)nc2n1Cc1cccs1	x	x	7%[60.1 µM]	x	x	x	x
COc1ccc(-c2nc3cnc(N4CCN(C)CC4)nc3n(-c3ccc(OC)cc3)c2=O)cc1	x	x	1%[60.1 µM]	x	x	x	x
COc1cc(C2CC(=O)N3CN(Cc4ccco4)CSC3=C2C#N)ccc1OCc1ccccc1 (stereo unspecified)	-29%	u	-35%	-59*	-1%	-15%	3%
CCc1nnc(NC(=O)c2cc(-c3ccc(C)o3)nc3ccccc23)s1	8%	-13%	-10%	-55*	x	-4%	5%
CN(c1cccc(NC(=O)c2ccc(N(C)S(=O)(=O)c3ccccc3)cc2)c1)S(C)(=O)=O	u	u	-3%	-56*	17%	-17%	-4%
Cc1cc(C(=O)Nc2cccc3c2O[C@@H](CN(C)S(C)(=O)=O)[C@H](C)CN([C@@H](C)CO)C3=O)n(C)n1	-5%	25%	-8%	0	x	-7%	2%
Cc1c(C(=O)OCC(C)C)[nH]c2c1C(=O)CC(c1ccco1)C2 (stereo unspecified)	u	4%	-27%	-56*	25µM*	32µM*	-13%
COc1ccc(N2CCN(C(=O)c3[nH]c(C(F)(F)F)nc3-c3ccccc3)CC2)cc1	x	x	x	-4	x	x	2%
CSc1cccc(NC(=O)c2ccc(NC3=NC4CS(=O)(=O)CC4S3)cc2)c1 (stereo unspecified)	13%	-15%	11%	-1	1%	-10%	x
Cc1nc2sc(C(N)=O)c(N)c2c(-c2ccc(Br)cc2)c1C(=O)Nc1ccc(Cl)cc1	u	-29%	-14%	x	u	-9%	x

Source: PubChem (National Center for Advancing Translational Sciences (NCATS))
